Compounds with a hit are over-represented: about 2.1% of the library has one in this group of screens.
GalR3 antag: antagonists of human GalR3; HEK293 GalR3-CNG cAMP membrane potential fluorescence; galR3 body fused to GalR1 C-terminus; 0.44% of 360,000 active; O60755; inhibition, % at 3 µM;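 active = inhibition above the screen-wide average plus 3 SD, cut at about 13% in these data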;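 note: forskolin and galanin both at EC90 stimulate the cells; cAMP rise reported by CNG channel membrane potential dye signal; 0% = forskolin plus galanin with DMSO and 100% = forskolin alone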
Target sequence (O60755 1-299 limits assumed): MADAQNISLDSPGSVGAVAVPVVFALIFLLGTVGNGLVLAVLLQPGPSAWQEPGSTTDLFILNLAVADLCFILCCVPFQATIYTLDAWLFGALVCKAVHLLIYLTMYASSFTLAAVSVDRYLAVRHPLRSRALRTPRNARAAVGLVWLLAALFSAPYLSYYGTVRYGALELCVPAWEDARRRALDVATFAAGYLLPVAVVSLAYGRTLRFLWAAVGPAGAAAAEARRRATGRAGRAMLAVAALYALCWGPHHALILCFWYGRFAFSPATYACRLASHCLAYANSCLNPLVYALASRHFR
Gli-Sufu antag: antagonists of Gli-Sufu signaling; Sufu-KO-LIGHT fibroblasts, Gli luciferase reporter luminescence; inhibition, % at 5 µM; 0.74% of 340,000 active;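 active = inhibition above about 55%, limit read from the data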;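 note: 0% = DMSO-treated cells and 100% = wells with medium but no cells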
HIV Env fusion: inhibitors of HIV Env-mediated cell fusion. AID 651610. inhibition, % at 12.3 µM. HeLa-JRFL Env/CEM21 cell fusion, luciferase. 1.1% of 360,000 active;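 active = mean replicate inhibition score of at least 50 and every replicate individually at or above 50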;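 note: 0% = plate neutral controls and 100% = maraviroc near 300 nM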
aDG glyco up: increases alpha dystroglycan glycosylation | activation, % at 10 µM | AID 624168 | 0.22% of 360,000 active | Pro5-aDG cells, alpha-DG glycosylation AlphaScreen (IIH6); 0% Pro5, 100% B10-LARGE cell signal;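 active = activation of at least 8% versus controls, or a plate z-score of at least 8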;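 note: Pro5 are CHO cells carrying HIG-tagged alpha-DG that lacks glycosylation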
COUP-TFII inh: NR2F2 (human) inhibition, primary screen. P24468. HEK293T NGFI-A luciferase reporter, luminescence. inhibition, % at 8.6 µM. 0.7% of 370,000 active. AID 686940;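 active = inhibition above a per-plate cutoff, mean inhibition of test wells between control levels plus 3 SD, cut at about 38% in these data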;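 note: cells cotransfected with COUP-TFII expression vector driving the NGFI-A reporter; 0% = median of COUP-TF2 test wells and 100% = reporter-only cells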
Gli-Sufu confirm: confirmation of Gli-SUFU pathway antagonists | 40% of 2,500 active | shares compounds with Gli-Sufu antag | AID 602428 | inhibition, % at 5 µM | Sufu-KO-LIGHT cells, Gli luciferase reporter, luminescence;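 active = mean inhibition at 5 µM reaching about 45%, limit read from the data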;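 note: plate controls were DMSO-treated cells for no effect and wells lacking cells for full effect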
Gli cytotox: counter-screen for Gli-SUFU antagonists: cytotoxicity. shares compounds with Gli-Sufu antag. Sufu-KO-LIGHT cells cytotoxicity, ATP luminescence. cytotoxicity, % at 5 µM. 32% of 2,500 active;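 active = mean cytotoxicity at 5 µM above about 25%, limit read from the data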;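 note: cells exposed to compound overnight for roughly 16 to 18 hours; plate controls were DMSO wells with cells for no effect and medium without cells for full effect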
Wnt3a cs: Wnt3a reporter inhibition counter-screen; shares compounds with Gli-Sufu antag; Wnt-LIGHT cells, Wnt3a-driven luciferase reporter, luminescence; inhibition, % at 6.25 µM; 20% of 2,500 active; AID 651995;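 active = mean inhibition above about 25%, limit read from the data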
Starred values were filed as active, the others as inactive; ? = inconclusive; nt = no result given; [ ] = remark or other dose.

SMILES	GalR3 antag	Gli-Sufu antag	HIV Env fusion	aDG glyco up	COUP-TFII inh	Gli-Sufu confirm	Gli cytotox	Wnt3a cs
C[C@@H]1CN([C@@H](C)CO)C(=O)c2cccc(NS(=O)(=O)c3ccccc3)c2O[C@@H]1CN(C)CC1CCCCC1	nt	nt	-21[16.7 µM]	nt	nt	nt	nt	nt
Cc1nnc(SCC(=O)N2CCCC2)n1-c1ccc(F)cc1	-3	0	10	0	7	nt	nt	nt
COCCCn1c(-c2cccc(Cl)c2)nc2c1c(=O)[nH]c(=O)n2Cc1ccccc1	-7	-6	16	0	-2	nt	nt	nt
O=C(CSc1nc2ccccc2c(=O)n1-c1ccccc1)NCc1ccco1	-6	9	nt	0	0	nt	nt	nt
CC(C)(C)OC(=O)NCCCCCc1cn(CC(=O)NCCCCCCCCCCC(=O)N2CCN(C(=O)OC(C)(C)C)CC2)nn1	5	56*	57*	0	11	62*	26*	-38
O=[N+]([O-])c1ccc(O)c(-c2nc(-c3ccccc3)c(-c3cccs3)[nH]2)c1	-2	52	6	0	14	70*	11	67*
CCOC(=O)N1CCN(C(=O)C[C@H]2C[C@@]3(C(=O)OC)C(=C[C@H](C(C)(C)C)O[C@@H]3C)N(CCc3ccc(OC)c(OC)c3)C2=O)CC1	nt	nt	nt	nt	1	nt	nt	nt
C/C=C/c1cnc2c(c1)C(=O)N([C@H](C)CO)C[C@@H](C)[C@H](CN(C)C(=O)NC1CCCCC1)O2	nt	nt	-8[16.7 µM]	nt	nt	nt	nt	nt
COc1cc(OC)cc(C(=O)O/N=C(\N)c2ccccn2)c1	1	-36	-39	0	-48	nt	nt	nt
COc1cc(C(=O)N/N=C(\c2ccccc2)c2ccccn2)cc(OC)c1OC	2	92*	25	-1	17	84*	38*	57*
CCOc1cc(/C=C2\CCCC(C(=O)C(F)(F)F)=C2O)ccc1O	-1	59*	17	0	32	7	1	-58
CC1CCc2c(sc3nc(C4CC4)nc(N4CCN(C(=O)c5ccco5)CC4)c23)C1 (stereo not given)	-3	77*	40	0	30	81*	32*	4
Clc1ccc(C[n+]2cc(-c3ccccc3)n3c2CCC3)cc1Cl	0	59*	?	0	-1	51*	37*	-28
O=C(CCCCCn1c(=S)[nH]c2ccc(N3CCOCC3)cc2c1=O)NCc1ccc(Cl)cc1	-6	83*	0	0	-4	17	15	-13
COc1cccc(S(=O)(=O)Nc2ccc3c(c2)[C@H]2C[C@@H](CC(=O)N[C@@H](C)c4ccccc4)O[C@@H](CO)[C@H]2O3)c1	nt	nt	2[16.7 µM]	nt	nt	nt	nt	nt
N=c1nc2n(cc1F)C1OC(CO)C(O)C1O2 (stereo not given)	-5	56*	69*	1	-20	47*	26*	36*
CO[C@H]1CN(C)C(=O)c2cc(NC(=O)C3CCOCC3)ccc2OC[C@H](C)N(C(C)=O)C[C@H]1C	nt	nt	-2[16.7 µM]	nt	nt	nt	nt	nt
COc1ccc(CNC(=O)CN(Cc2ccccc2)S(=O)(=O)c2ccc(Cl)cc2)cc1	-1	6	22	0	7	nt	nt	nt
O=C(N[C@@H]1C/C=C\C[C@H](CC(=O)N(CCO)Cc2ccccc2)C(=O)N[C@@H](Cc2c[nH]c3ccccc23)COC1=O)OCC1c2ccccc2-c2ccccc21	-6	53	-58	0	7	57*	22	-30
Cc1ccc(NC(=O)C[n+]2cc(-c3ccccc3)n3c2CCC3)cc1	4	3	-2	0	-7	nt	nt	nt
CCCCn1c(SCc2c(C)noc2C)nc2cc(S(N)(=O)=O)ccc21	1	51	nt	-1	-66	62*	1	-13
C[C@@H]1CCCCO[C@@H](CN(C)S(=O)(=O)c2ccc(Cl)cc2)[C@H](C)CN([C@H](C)CO)C(=O)c2cc(NC(=O)CCCN(C)C)ccc2O1	nt	nt	0[16.7 µM]	nt	nt	nt	nt	nt
C[C@@H]1CN([C@@H](C)CO)C(=O)c2cc(C#CC3CCCCC3)cnc2O[C@H]1CN(C)C(=O)NC1CCCC1	nt	nt	-12[16.7 µM]	nt	nt	nt	nt	nt
Cc1csc(N(C(=O)c2cccc(S(=O)(=O)N(C)C)c2)c2ccccc2)n1	-6	57*	28	0	-13	23	4	-4

Source: PubChem BioAssay
